Rows were chosen to be rich in hits. Some 8% of all compounds tested hit in one or more screens of this group.
MCF10A rereplic – induces DNA re-replication in MCF 10a normal breast cells | 2.9% of 350,000 active | Potency, µM (top dose mostly 46.1 µM), usual class: activators | MCF 10A DNA re-replication, Hoechst nuclear intensity, 48 h; further: nearly all actives have a fitted effect of over 50% in size
KB-V1 MDR tox – KB-V1 MDR subline cytotoxicity. KB-V1 MDR cells viability, CellTiter-Glo, 72 h. Potency, µM (highest dose often 46.1 µM), hits mostly cytotoxic. 3.4% of 400,000 active. AID 1347076; further: nearly all actives have a fitted effect of over 60% in size
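Compound-treated KB-V1 multidrug-resistant cells, 72 h, 37 degrees C; viability by CellTiter-Glo. Fitted qHTS curves give the values.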
SW480 rereplic – DNA re-replication induction in SW480 cells; SW480 DNA re-replication, Hoechst DNA content imaging, 48 h; Potency, µM (doses to about 46.1 µM), usual class: activators; 1.8% of 340,000 active; further: nearly all actives have a fitted effect of over 55% in size
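First, 250 cells per well were seeded. Next, compound or vehicle (23 nL) was pinned in, plates sat 48 hr at 37 C. Finally Hoechst was added for 40 min before fluorescence scanning.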
HT1080-NT tox – kills 2HG-producing HT-1080-NT fibrosarcoma cells; HT-1080-NT fibrosarcoma viability, CellTiter-Glo ATP luminescence, 48 h; Potency, µM (top dose mostly 46.1 µM), hits mostly cytotoxic; 1.6% of 360,000 active; AID 686970;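 further: NT is the 2HG producing partner of a matched IDH1 knockdown line; nearly all actives have a fitted effect of over 55% in size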
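Read-out is CellTiter-Glo luminescence after 10 minutes at room temperature, following 48 hours' compound treatment of HT-1080-NT cells (750 cells/well, RPMI, 5% FBS, 37 degrees C).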
KB-3-1 tox – KB-3-1 parental cell cytotoxicity. 1.4% of 400,000 active. KB-3-1 viability, CellTiter-Glo ATP luminescence, 72 h. Potency, µM (titrated, usually from 46.1 µM), actives largely listed as cytotoxic; further: nearly all actives have a fitted effect of over 60% in size
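Parental KB-3-1 viability, qHTS format: 72 h compound exposure, 37 °C; CellTiter-Glo; media-only wells and DMSO plates as controls; concentration-effect fits on corrected data.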
HT1080 IDH1KD tx – toxicity to HT-1080 IDH1 knockdown cells (counter line) | HT-1080 IDH1 knockdown viability, ATP luminescence, 48 h | Potency, µM (titrated, usually from 46.1 µM), usual class: cytotoxic | 2% of 360,000 active
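Using the IDH1-knockdown HT-1080 line run in the same batch and compound series as the NT line, viability after 48 h at 37 °C was determined by CellTiter-Glo luminescence and expressed as % activity.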
A number is an active result; 0 = inactive; ? = inconclusive; - = not tested or not shown; + = active, no number; [ ] = remark or other dose. The call rests on the fitted dose curve; in most records, active means well fitted curve in the direction sought with a large enough effect; inconclusive means small, poorly fitted or top-dose-only effect, or another doubt; inactive means no such curve, though single readings can be large; an effect the other way counts as inactive or inconclusive.

SMILES | MCF10A rereplic | KB-V1 MDR tox | SW480 rereplic | HT1080-NT tox | KB-3-1 tox | HT1080 IDH1KD tx
COc1cccc(CN2CCNC(=O)C2CC(=O)NC2CCCCC2)c1OC (stereo unspecified) | 0 | 0 | 0 | 0 | 0 | 0
C/C(=N\N=C1\NC(=O)C(CC(=O)O)S1)c1ccccn1 (stereo unspecified) | 0 | 0 | ? | 0 | 0 | 0
COc1ccccc1NC(=O)C(C)OC(=O)C1CCN(S(=O)(=O)c2ccc(C)c(C)c2)CC1 (stereo unspecified) | 0 | 7.31µM | 0 | 0 | 0 | 0
COC(=O)c1cc(=O)n(-c2ccc(F)cc2)c(=Nc2ccc(F)cc2)s1 | 5.17µM | ? | ? | ? | ? | ?
CCN(CC(=O)Nc1ccc2c(c1)OCCO2)CC(=O)Nc1ccc2c(c1)OCO2 | 0 | 0 | 0 | 0 | 0 | 0
Cn1c(CCCOc2ccc(Cl)cc2Cl)nnc1SCC(=O)Nc1ccc(F)c(Cl)c1 | 23µM | 0 | 0 | ? | 0 | 0
Cc1ccc(Nc2c(-c3ccccn3)nc3ccc(C)cn23)cc1 | 0 | ? | 21µM | ? | ? | ?
O=C(c1cccc(Cl)c1)N1CCN(Cc2ccncc2)CC1 | 0 | 0 | 0 | 0 | 0 | 0
O=C(c1ccc2c(c1)N(Cc1ccccc1)C(=O)c1ccccc1S2)N1CCCC1 | 0 | 2.3µM | 0 | 0 | 0 | 0
CN(C)c1nc(N/N=C/c2ccccc2O)nc(Nc2ccc(F)cc2)n1 | 10µM | ? | 5.8µM | ? | ? | 13µM
Cc1cccn2c(=O)c(C(=O)NC3CC(C)CC(C)(C)C3)c(O)nc12 (stereo unspecified) | ? | 23.1µM | 0 | 0 | ? | 0
COc1ccc(-c2nnc(NC(=O)c3ccc(S(=O)(=O)N(C)CC4CCCO4)cc3)o2)c(OC)c1 (stereo unspecified) | ? | 5.8µM | ? | 0 | 0 | 0
C=CC[n+]1c(-c2ccc(OCC)cc2)csc1NNC(=O)Nc1ccccc1 | 0 | 18µM | 0 | ? | 18µM | ?
O=C(Cc1ccccc1)N1CCCC(c2nc(-c3ccc(S(=O)(=O)N4CCCC4)cc3)no2)C1 (stereo unspecified) | 0 | 9.2µM | 0 | 0 | 0 | 0
COc1ccc(C(=O)O/N=C(\N)Cc2ccc(Cl)c(Cl)c2)cc1OC | ? | ? | - | 14.6µM | ? | ?
CN(C)c1ccc(/C=C2\N=C(c3ccc(Cl)c([N+](=O)[O-])c3)NC2=O)cc1 | 0 | 0 | 0 | 0 | ? | 0
CC(=O)Nc1scc(C)c1-c1nc2ccccc2s1 | 21µM | 0 | 0 | 0 | 0 | 0
O=S1(=O)N[C@H](Cc2ccccc2)COc2cc(N3CCC[C@@H]3CO)ccc21 | - | 0 | - | ? | 21µM | 23µM
O=C(CCCSc1nc2ccccc2[nH]1)N1CCN(c2ccccc2)CC1 | 0 | 0 | 0 | 0 | 0 | 0
CCCCC(O)(CCCC)C(=O)NN(C(=O)OC)c1ccccc1 | 0 | 0 | 0 | 0 | 0 | 0
CCOC(=O)c1sc2nc3c(SCC(=O)O)cc(C(=O)c4cc(F)ccc4O)cn3c(=O)c2c1C | 3.26µM | 0 | 0 | 0 | 0 | 0
Cc1ccc(NC(=S)NNC(=O)CCn2cc(C)cn2)cc1 | 0 | ? | 9.2µM | 2.8µM | 0 | 6.3µM
CNC(=S)N(Cc1ccco1)Cc1cc2cc(OC)ccc2[nH]c1=O | 0 | ? | 0 | 0 | 0 | 0
COc1cc2c(=O)n(Cc3ccco3)c(=O)n(CC(=O)Nc3ccc(F)cc3)c2cc1OC | - | 0 | - | - | 0 | -
COc1ccc(-n2ncc3c(=O)n(CC(=O)N4CCCc5ccccc54)cnc32)cc1 | 0 | ? | 0 | 0 | ? | 0
SMILES | MCF10A rereplic | KB-V1 MDR tox | SW480 rereplic | HT1080-NT tox | KB-3-1 tox | HT1080 IDH1KD tx
COc1ccc(CCn2c3c(c(=O)[nH]c2=O)C(NC(=O)c2ccc(Cl)cc2)(C(F)(F)F)C(=O)N3)cc1OC (stereo unspecified) | - | ? | - | - | 0 | -
Cc1nc(SCC(=O)O)c2oc3ccccc3c2n1 | 0[0.0737 µM] | 0 | 0 | 0 | 0 | 0
CCCSc1nnc(Sc2nnnn2-c2ccccc2)s1 | ? | 13µM | 6.5µM | 16µM | 5.2µM | 23µM
Nc1cc(=O)[nH]c(SCC(=O)Nc2cc(S(=O)(=O)N3CCCCCC3)ccc2Cl)n1 | ? | 0 | 0 | 0 | 0 | 0
CCCc1[nH]n(-c2ccc(F)cc2)c(=O)c1C=Nc1cccc(F)c1 | ? | ? | ? | 7.31µM | 5.8µM | 14.6µM
CCCc1c(C(=O)N/N=C/c2c(OC)ccc3ccccc23)nnn1-c1nonc1N | ? | 0 | 0 | 0 | 0 | 0
CCN(c1ccc(OC)cc1)S(=O)(=O)c1cc(-c2cc(C)no2)ccc1C(C)C | 10µM | ? | 0 | 0 | ? | 0
CSCCC(NC(=O)COc1ccccc1)C(=O)N1CCC(C(N)=O)CC1 (stereo unspecified) | 0 | ? | 0 | 0[9.24 µM] | 0 | 0
N#CC1(NC(=O)COC(=O)c2ccc(-c3ccc(O)cc3)cc2)CCCCC1 | 0 | 0 | 0 | 0 | 0 | 0
COc1ccc(C2CC(c3ccccc3)=NN2c2ccc(N)cc2)cc1 (stereo unspecified) | 16.4µM | 20.6µM | 23.1µM | ? | ? | ?
COc1ccccc1CNC(=O)C(CCSC)NC(=O)C1CCC(C)CC1 (stereo unspecified) | 0 | 4.11µM | 0 | 0 | 0 | 0
Cc1cccnc1C(NC(=O)C1CCN(Cc2ccccc2)CC1)c1ccc(F)cc1 (stereo unspecified) | - | ? | - | 0 | ? | 0
COc1ccc(/C=C(\C#N)C(=O)OCC(=O)NCc2ccccc2Cl)cc1 | 0 | 0 | 0 | 0 | 0 | 0
Cc1ccc(-c2cc(=O)c3cc(C)ccc3[nH]2)cc1 | ? | ? | 20.6µM | ? | 9.2µM | 20.6µM
CC(O)(c1ccccc1)c1nc(-c2ccncc2)cs1 (stereo unspecified) | - | ? | - | + | 0 | 0
CCOc1ccccc1C(=S)NC1CCCCC1 | ? | 0 | 0 | 0 | 0 | 0
CN(CC(=O)Nc1cccc(S(=O)(=O)N2CCCC2)c1)CC(=O)Nc1ccc(Cl)c(C(F)(F)F)c1 | ? | 0 | ? | 9.2µM | ? | 18µM
COc1ccc(CNCC(=O)Nc2cc(OC)cc(OC)c2)cc1 | 0 | ? | 0 | 0 | 0 | 0
CCCNC(=O)COC(=O)c1ccccc1C(=O)c1ccc(Cl)c([N+](=O)[O-])c1 | ? | 0 | 6.51µM | 9.2µM | ? | 5.17µM
CC(=O)Nc1ccc(C2=NOC(C)(C)C(=O)N2Cc2cccc(C#N)c2)cc1 | - | 0 | - | 0 | 0 | 0
COc1ccc(NC(=O)CN(C)C(=O)c2csc3c2CCCC3)cc1 | 0 | ? | 0 | 0 | 0 | 0
COc1cccc(-n2nnnc2SCC(=O)Nc2ccccc2OC)c1 | 0 | 0 | 0 | 0 | 0 | 0
N=c1c(C(=O)NCc2ccco2)cc2c(=O)n3ccccc3nc2n1Cc1ccccc1 | 18µM | ? | 15µM | 0 | ? | 0
Cc1ccc(NC(=O)Cc2cn3ccsc3n2)nc1 | ? | 0 | 0 | 0 | 0 | 0
CC1=C(/C=C/C(C)=C\C=C\C(C)=C\C=C\C=C(C)\C=C\C=C(C)\C=C\C2=C(C)C[C@@H](O)CC2(C)C)C(C)(C)C[C@H](O)C1 | ? | - | 0 | - | - | -
O=C(NCCNc1ccc([N+](=O)[O-])cc1C(F)(F)F)c1cccc(F)c1 | 0 | 18µM | ? | 0 | ? | 0

Screening data: PubChem BioAssay, National Center for Advancing Translational Sciences (NCATS)
